Bioassay records (PubChem BioAssay)
Tb PYK inh: qHTS of Trypanosoma Brucei Inhibitors; pyruvate kinase (Trypanosoma brucei), Q57TT1; TbPYK enzyme, Kinase-Glo Plus ATP luminescence, 45 min; Potency, µM (titrated, usually from 76.8 µM), inactives show at the highest dose activity, negative = inhibition, most hits filed as inhibitors; 410,000 tested, 0.12% active; further: on the % scale 0 is the no-effect control and ±100 the full control effect; nearly all actives have a fitted effect of over 50% in size
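Assay buffer: 50 mM TEA pH 7.2, 100 mM KCl, 10 mM MgCl2, 0.05% BSA, 0.01% Tween-20. Pyruvate kinase from T. brucei plus substrate met compound, then ADP (130 uM final). Luminescence was read post 45 min RT.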
NS1 function inh: qHTS Assay for Inhibitors of Influenza NS1 Protein Function; Potency, µM (doses to about 46.1 µM), inactives show at the highest dose activity, positive = more growth; 270,000 tested, 0.4% active; AID 2326, 2010; calls by dose curve; further: actives are rising curves; nearly all actives have a fitted effect of over 50% in size
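A cell-based growth assay was used: compounds that relieve NS1-induced slow growth of budding yeast raise OD600. Assay medium was yeast nitrogen base with ammonium sulphate and -URA supplement, pH 6.0, with 2% galactose.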
RE007 growth inh: qHTS Assay for Inhibitors of the HIV-1 protein Vpr; S. pombe RE007 Vpr strain, BacTiter-Glo ATP luminescence, 24 h; Potency, µM (top dose mostly 92.2 µM), for inactives: top-dose activity change, negative = less growth, most hits filed as inhibitors; 360,000 tested, 0.21% active; AID 651644, 2012; active means well fitted falling curve with a large enough effect; inconclusive means small, poorly fitted or top-dose-only effect; inactive means no such curve, though single readings can be large or run the other way; further: on the % scale 0 is the no-effect control and ±100 the full control effect; nearly all actives have a fitted effect of over 50% in size
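Fission yeast strain RE007, carrying one chromosomally integrated HIV-1 vpr copy, was seeded at OD 0.01 in PMG+AL medium with 23 nL pinned compound. After 24 h at 30 °C and 99% humidity, viability was read by BacTiter-Glo luminescence.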
LmPK inh: qHTS Assay for Inhibitors of Leishmania Mexicana Pyruvate Kinase (LmPK) | Q27686 | purified LmPK, Kinase-Glo ATP luminescence, 1 h | Potency, µM (highest dose often 57.5 µM), without a hit: at the top dose activity change, negative = inhibition, hits mostly inhibitors | 290,000 tested, 0.37% active | AID 1721, 2009; further: on the % scale 0 is the no-effect control and ±100 the full control effect
Target sequence (Q27686 whole entry, looked up): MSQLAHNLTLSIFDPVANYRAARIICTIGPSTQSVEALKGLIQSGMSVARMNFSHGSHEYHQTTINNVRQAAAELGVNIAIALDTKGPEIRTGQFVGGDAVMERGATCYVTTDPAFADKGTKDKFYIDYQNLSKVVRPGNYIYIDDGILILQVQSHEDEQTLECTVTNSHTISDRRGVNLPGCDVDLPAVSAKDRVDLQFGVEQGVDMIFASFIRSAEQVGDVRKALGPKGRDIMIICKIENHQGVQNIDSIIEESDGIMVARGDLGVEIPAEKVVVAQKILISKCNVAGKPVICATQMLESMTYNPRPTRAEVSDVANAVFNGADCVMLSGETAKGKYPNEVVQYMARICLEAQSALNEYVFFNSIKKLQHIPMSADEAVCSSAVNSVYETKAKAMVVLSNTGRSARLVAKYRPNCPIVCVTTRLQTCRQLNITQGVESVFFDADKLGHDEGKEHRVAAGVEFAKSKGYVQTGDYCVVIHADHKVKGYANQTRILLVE
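0.1 nM LmPK, 0.5 mM PEP, 0.1 mM ADP; 50 mM imidazole pH 7.2, 7 mM MgCl2, 50 mM KCl; 1 h RT. Kinase-Glo luminescence readout, normalized to no-enzyme (full inhibition) and uninhibited wells.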
* = called active by the depositor; i = inactive; ? = inconclusive; . = not tested or not shown; [ ] = another dose, or the depositor's remark. Compounds with a hit are over-represented: about 0.77% of the library has one in this group of screens. Unless noted, the call rests on the fitted dose curve; in most records, active means well fitted curve in the direction sought with a large enough effect; inconclusive means small, poorly fitted or top-dose-only effect, or another doubt; inactive means no such curve, though single readings can be large; an effect the other way counts as inactive or inconclusive. Potency means the concentration at half of the fitted maximal effect.

SMILES	Tb PYK inh	NS1 function inh	RE007 growth inh	LmPK inh
Cc1cc(C)c2c(=O)n(CC(=O)NCCCN3CCOCC3)sc2n1	6.3µM*	3%	?	-16%
CC1CCCCC12NC(=O)N(CC(=O)Nc1ccc(N3CCCCC3)cc1)C2=O (stereo not drawn)	-11%	.	5%	.
CCc1ccc(C2CC(c3ccco3)=NN2S(C)(=O)=O)cc1 (stereo not drawn)	-12%	6%	-23%	13µM*
CCc1cc2c(=O)[nH]c(-c3ccccn3)nc2s1	0%	-88%	32µM*	-11%
CC(Nc1nc(-c2ccc(F)cc2)cs1)c1nc2cc(Cl)c(N3CCCCC3)cc2n1CCOCCO (stereo not drawn)	-1%	.	-18%	.
Cc1ccsc1/C=N\NC(=O)c1n[nH]c2c1CCC2	-16%	4%	-10%	10µM*
COc1cc(OC)cc(C(=O)O/N=C(\N)c2ccccn2)c1	1%	-42%	?	-6%
c1ccc(-c2nnc(-c3ccccc3)nn2)cc1	?	-3%	0%	?
NNC(=O)CSc1cccc2cccnc12	-7%	21%	0%	5%
Cc1ccc(NS(=O)(=O)c2cc(C(=O)Nc3cccc([N+](=O)[O-])c3)ccc2C)cc1	-13%	?	-15%	2%
CCOc1ccccc1CNC(=O)c1cnn(-c2ccc(C)cc2)c1-n1cccc1	5%	.	.	.
CC1=NN(c2ccccc2)C(=O)/C1=C/C=C/c1ccc(N(C)C)cc1	?	.	-6%	14µM*
N#C/C(=C1/SC[C@@H](c2ccc(Cl)cc2Cl)S1)n1ccnc1	6%	.	.	.
CCc1cc(-c2n[nH]c(=S)n2Cc2ccccc2)cs1	?	-33%	-24%	10µM*
CCc1cc(OC)c(CC(C)N)cc1OC (stereo not drawn)	-6%[157 µM]	.	.	.
O=C1CC(N2CCSCC2)C(=O)N1c1cccc(Br)c1 (stereo not drawn)	-22%	.	32µM*	2%
COc1ccc(N2CSC3=C(C#N)C(c4ccc(OC)c(OC)c4)CC(=O)N3C2)c(OC)c1 (stereo not drawn)	7.9µM*	0%	-5%	0%
NC(=O)c1ccccc1N/C=C/C(=O)c1ccccc1	.	-32%	-4%[3.69 µM]	7.9µM*
COc1ccc(C(=O)O/N=C(\N)c2ccccn2)cc1	10µM*	-30%	?	13µM*
CCc1noc(-c2ccc(NCc3ccccc3)c([N+](=O)[O-])c2)n1	-1%	.	.	.
COc1cc(C(=O)NCc2nc(-c3ccc(Cl)cc3)no2)cc(OC)c1OC	1%	.	.	.
COC(=O)C(C(=O)OC)[C@@H]1c2ccccc2[C@H]2C(=C[C@@H](C)[C@H]3C(=O)N(c4ccccc4)C(=O)[C@H]32)N1C(=O)OC	.	.	.	2%[11.5 µM]
N/C(=N\OC(=O)c1ccccc1Cl)c1cccnc1	-1%	-6%	20µM*	?
Cc1ccc2c(c1)[C@]13CCCC[C@@H]1[C@@H](C2)N(C)CC3	-5%	.	.	.
COc1ccc(N2C(=O)CSC2c2ccc(F)cc2)cc1 (stereo not drawn)	-4%	4%	4%	-2%
SMILES	Tb PYK inh	NS1 function inh	RE007 growth inh	LmPK inh
CCC(=O)OC1C(N(C)C)CC(C)O[C@H]1O[C@H]1[C@H](C)[C@@H](O[C@H]2CC(OC)[C@@H](O)C(C)O2)[C@H](C)C(=O)O[C@@H](CC)[C@](C)(O)[C@@H](O)[C@H](C)C(=O)[C@@H](C)C[C@]1(C)O (stereo partly drawn)	3%	.	.	.
O=c1c2c([N+](=O)[O-])cc([N+](=O)[O-])cc2sn1-c1ccc(Br)cc1	4µM*	-5%	-87%	1%
N/C(=N\OC(=O)c1ccc(Cl)cc1[N+](=O)[O-])c1ccccn1	-11%	-119%	-16%	-10%
COc1ccc(-c2noc(-c3ccc(NCCc4ccccc4)c([N+](=O)[O-])c3)n2)cc1OC	1%	.	.	.
Nc1cc(C(=O)O)c(N)c2c1C(=O)c1ccccc1C2=O	?	-34%	?	25µM*
COc1ccccc1C1Nc2cccc3cccc(c23)N1	-9%	-34%	7.1µM*	0%
COc1ccccc1N1C(=O)C=C(Sc2nc(C)cc(C)n2)C1=O	5µM*	11%	9%	?
O=C(Nc1ccccc1)N1CCCC2(CCN(C(=O)c3ccco3)CC2)C1	-8%	.	.	.
Cc1cc2c(cc1C)CN(c1ccccc1)C2	-13%	3%	-20%	16µM*
CC12CC3(C)CC(C)(C1)CC(C(=O)NC1=NCCS1)(C2)C3	1%	.	25µM*	.
CCCOc1ccc(/C(O)=C2/C(=O)C(=O)N(CCCN3CCOCC3)C2c2ccncc2)cc1 (stereo not drawn)	.	10µM*	.	3%
O=C(O)CCn1cc(C=C2C(=O)NC(=S)NC2=O)c(-c2cc3ccccc3oc2=O)n1	14µM*	2%	-8%	6%
